The values that follow come from PubChem BioAssay (EPA / NIEHS).

Results filed as inconclusive are left out. Activity calls are given as the source filed them. How the source made its calls: active means hit-call score of the fitted dose curve at least 0.9, where 1 is the maximum; inactive means score below 0.9.

Read-out in this assay: Cytochrome P450 2C9 (Homo sapiens) (UniProt P11712)
Description: CLD_CYP2C9_48hr: CellzDirect (CLD) Gene Expression Assay for xenobiotic metabolism (CYP2C9) at 48 hours (AID 2283701). The procedure:
CLD_48hr is a cell-based, multiplexed-readout assay that uses hepatocyte, a human liver primary cell, with measurements taken at 48 hours after chemical dosing in a 96-well plate.CLD_CYP2C9_48hr is one of 16 assay component(s) measured or calculated from the CLD_48hr assay. It is designed to make measurements of mRNA induction, a form of inducible reporter, as detected with chemiluminescence signals by Quantitative Nuclease Protection Assay (qNPA) technology.Data from the assay component CLD_CYP2C9_48hr was analyzed at the endpoint, CLD_CYP2C9_48hr, in the positive analysis fitting direction relative to DMSO as the negative control and baseline of activity. Using a type of inducible reporter, gain-of-signal activity can be used to understand changes in the reporter gene as they relate to the gene CYP2C9. Furthermore, this assay endpoint can be referred to as a primary readout. To generalize the intended target to other relatable targets, this assay endpoint is annotated to the cyp intended target family, where subfamily is xenobiotic metabolism.
Human hepatocyte cultures were treated daily for two consecutive days with fresh dosing solutions containing appropriate concentrations of the 320 ToxCast chemicals (chemical identities were blinded to CellzDirect and other ToxCast collaborators), vehicle control (0.2% DMSO), and positive control inducers as summarized in Table 1. Due to the large number of treatment groups and chemicals examined, the ToxCast chemicals were divided into two groups (spanning two independent cultures of hepatocytes from separate donor preparations (Hu778: ToxCast plates 1 and 2; Hu776: ToxCast plates 3 and 4). Each preparation of human hepatocyte cultures was treated with respective vehicle control, medium only control, set of six positive controls/reference chemicals for the five hepatic receptor pathways, and a subset of eight of the ToxCast chemicals (indoxacarb, pyrithiobac-sodium, norflurazon, cyhalofop-butyl, methomyl, thiram, acetochlor, and propiconazole). These replicate data, coupled with internal replicates designed within the blinded ToxCast chemical library, provided additional data to evaluate interindividual differences between hepatocyte preparations and their potential impact on chemical profiles.Cell morphology and integrity were evaluated using phase-contrast microscopy as an indicator of hepatocyte cell health (Tyson & Green, 1987). Cultures for each treatment group (i.e., media, vehicle [0.2% DMSO], positive control inducers [multiple concentrations], and the ToxCast chemicals [multiple concentrations]) were observed and cell morphology was assessed relative to vehicle control cultures at each harvest time point (0, 6, 24, or 48 h). […] Images were evaluated at the conclusion of the study to assess changes in cell integrity and account for the effects of chemical exposure on uncharacteristic changes in concentration-dependent gene expression profiles. The results from these determinations of apparent cytotoxicity were annotated (yes/no) alongside the corresponding qNPA data for reference.At the conclusion of each treatment period, hepatocyte cultures (96-well) were washed with 1 volume of HBSS, lysed by addition of 25 ul ArrayPlate lysis buffer (HTG, Tucson, AZ), and 70 ul/well of Denaturation Oil, denatured by incubation at 95C for 10 min, and frozen at approximately -70C until analysis by nuclease protection assay (qNPA) (Roberts et al., 2007). For qNPA analysis, cell lysates were thawed at 50C for approximately 30 min, qNPA probes were added, and samples were incubated at 95C for 10 min to begin the detection process by denaturing the target RNA, dissociating the duplexes and secondary structure hybridization. At the conclusion of the hybridization period, S1 nuclease reagent was added to each sample to digest all nonprotected nucleotides at 50C for 60-90 min. […]
In the case of `CCCN(CCC)c1c([N+](=O)[O-])cc(C(F)(F)F)c(N)c1[N+](=O)[O-]`, the call was inactive.

With `COCCO`, the outcome was inactive.

Consider `OB(O)O`, for which the molecule was called inactive.

Turning to `COC(=O)c1ccc(I)cc1S(=O)(=O)NC(=O)Nc1nc(C)nc(OC)n1`, the molecule was called inactive.

On to `COC(=O)c1c(Cl)nn(C)c1S(=O)(=O)NC(=O)Nc1nc(OC)cc(OC)n1`, for which the molecule was called inactive.

In the case of `c1ccc(Nc2ccccc2)cc1`, the molecule was called inactive.

`CCCN(CCC)C(=O)SCC`: the molecule was called inactive.

`CCCCC(CC)CN1C(=O)C2C3C=CC(C3)C2C1=O` (stereo not drawn): the call was inactive.

Turning to `CC1(C)C(C=C(Cl)Cl)C1C(=O)OCc1cccc(Oc2ccccc2)c1` (stereo not drawn), the molecule was classed as inactive.

For `CC(C)(c1ccc(O)cc1)c1ccc(O)cc1`, the molecule was called inactive.

As to `COC(=O)c1cccc(C)c1S(=O)(=O)NC(=O)Nc1nc(OCC(F)(F)F)nc(N(C)C)n1`, the molecule was classed as inactive.

With `CCOC(=O)NCCOc1ccc(Oc2ccccc2)cc1`, the molecule was called inactive.

Regarding `CCCCC(CC)COC(=O)c1ccccc1C(=O)O` (stereo not drawn), the molecule was called inactive.

For the molecule `CCCCCOC(=O)COc1cc(N2C(=O)C3=C(CCCC3)C2=O)c(F)cc1Cl`, the molecule was classed as inactive.

As to `CCOC(=O)[C@H](C)Oc1ccc(Oc2nc3ccc(Cl)cc3o2)cc1`, the molecule was called inactive.

On to `CCOC(=O)COc1cc(-n2ncc(C(F)(F)F)c(C)c2=O)c(F)cc1Cl`, for which the outcome was inactive.

`C#CCOC(=O)[C@@H](C)Oc1ccc(Oc2ncc(Cl)cc2F)cc1`: the molecule was called inactive.

In the case of `CCCCCCC(C)OC(=O)COc1nc(F)c(Cl)c(N)c1Cl` (stereo not drawn), the molecule was classed as inactive.
